# SMN2 splice up: qHTS Assay for Enhancers of SMN2 Splice Variant Expression. HEK293 SMN2-luciferase splicing reporter, luminescence, 30-36 h. Potency, µM (titrated, usually from 46.1 µM), for inactives: at the top dose activity change, positive = activation, most hits filed as activators. actives 2.8% (n = 210,000); note: % of control where 0% means no effect; nearly all actives have a fitted effect of over 55% in size
#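 HEK293 cells carry an SMN2 minigene-luciferase reporter in which exon 7 inclusion puts luciferase in frame. Cells were seeded at 2000 cells/well, attached for 10-12 hours, then exposed to compounds for 30-36 hours at 37C before ONE-Glo luminescence.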
# ELG1 genotoxic: qHTS screen for small molecules that induce genotoxicity in human embryonic kidney (HEK293T) cells expressing luciferase-tagged ELG1; Potency, µM (series often up to 46 µM), for the others: at the top dose activity change, positive = activation, most hits filed as activators; HEK293T ELG1-luciferase reporter, luminescence, 16 h; actives 1.3% (n = 330,000); note: % of control where 0% means no effect; nearly all actives have a fitted effect of over 60% in size
#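 Cells (2,000/well) expressing the ELG1-luciferase fusion are dosed by pin tool and kept 16 hr at 37 °C, 5% CO2. Signal comes from ONE-Glo luciferase reagent after 30 min at room temperature.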
# FLuc modulator: qHTS profiling assay for firefly luciferase inhibitor/activator using purifed enzyme and Km concentrations of substrates (counterscreen for miR-21 project). Luciferin 4-monooxygenase (Photinus pyralis), P08659. AID 588342, 2011. Potency, µM (top dose mostly 57.5 µM), for the others: at the highest dose activity change, negative = inhibition, usual class: inhibitors. purified FLuc, Km substrates, luminescence inhibition. actives 6.9% (n = 360,000);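 note: plate controls were vehicle for no effect and reference inhibitor for full effect; nearly all actives have a fitted effect of over 55% in size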
# Target sequence (P08659 whole entry, looked up): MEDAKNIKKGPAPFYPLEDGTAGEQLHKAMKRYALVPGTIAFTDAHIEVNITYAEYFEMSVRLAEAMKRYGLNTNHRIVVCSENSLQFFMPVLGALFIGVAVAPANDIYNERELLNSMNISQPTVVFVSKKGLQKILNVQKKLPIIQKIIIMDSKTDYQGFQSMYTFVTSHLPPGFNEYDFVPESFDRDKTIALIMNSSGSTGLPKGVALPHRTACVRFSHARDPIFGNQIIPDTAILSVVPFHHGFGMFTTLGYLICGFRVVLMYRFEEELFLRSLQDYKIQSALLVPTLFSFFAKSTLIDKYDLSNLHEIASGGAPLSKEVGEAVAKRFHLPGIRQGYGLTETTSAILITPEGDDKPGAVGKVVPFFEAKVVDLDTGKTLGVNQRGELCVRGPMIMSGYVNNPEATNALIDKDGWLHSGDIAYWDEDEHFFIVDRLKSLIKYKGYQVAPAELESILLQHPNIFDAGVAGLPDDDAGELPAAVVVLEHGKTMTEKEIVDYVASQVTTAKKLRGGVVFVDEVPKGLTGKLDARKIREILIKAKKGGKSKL
#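 Purified P. pyralis luciferase (10nM final) with 10uM D-luciferin and 10uM ATP (Km levels) in 50mM Tris acetate pH 7.5, 10mM Mg acetate, 0.01% Tween-20, 0.05% BSA; qHTS 6-point titration, ~60 µM downward; luminescence read.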
# Rab9 promoter act: qHTS Assay for Rab9 Promoter Activators. Huh7 Rab9 promoter-luciferase reporter, luminescence, 24 h. actives 2.8% (n = 320,000). Potency, µM (doses to about 9.22 µM), without a hit: top-dose activation, negative = inhibition, usual class: activators; note: % of control where 0% means no effect; nearly all actives have a fitted effect of over 60% in size
#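 Luminescence read-out: Huh7 cells stably expressing Rab9-luciferase, treated 24 h with compound at 37 °C, then lysed with luciferase reagent for 10 min at ambient before reading.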
# Luc counter: Counterscreen for Luciferase (Kinase-Glo TM) Inhibition; Potency, µM (doses to about 38.3 µM), for inactives: top-dose activity change, negative = inhibition, most hits filed as inhibitors; Luciferin 4-monooxygenase (Photuris pensylvanica), Q27757; Kinase-Glo luciferase, ATP luminescence, 8 min; AID 1379, 2008; actives 0.28% (n = 200,000); note: % is set by controls: 0 for no effect and ±100 for the full control effect; nearly all actives have a fitted effect of over 60% in size
#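 Compound is pinned into ATP-containing buffer (10 uM ATP, imidazole pH 7.2, 7 mM MgCl2). Kinase-Glo luciferase reagent is then added. Light output is recorded following an 8-min room-temperature incubation.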
# NPC1 promoter act: qHTS Assay for NPC1 Promoter Activators; Potency, µM (top dose mostly 9.22 µM), without a hit: at the top dose activation, hits mostly activators; Huh7 NPC1 promoter luciferase reporter, 24 h; actives 2.4% (n = 320,000); note: % of control where 0% means no effect; nearly all actives have a fitted effect of over 60% in size
#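 In 1536-well qHTS, Huh7 cells harboring an NPC1 promoter–luciferase construct received compound for 24 h; activation was quantified by luminescence following luciferase reagent addition.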
# * marks the source's active call; other numbers are inactive results; ? = inconclusive; nt = no result given; ! = a repeat was not active. Sampled rows, rich in hits. Any-hit rate of the full collection: about 7.5%. Calls come from the whole dose curve; as a rule, active = well fitted curve in the direction sought with a large enough effect; inconclusive = small, poorly fitted or top-dose-only effect, or another doubt; inactive = no such curve, though single readings can be large; an effect the other way counts as inactive or inconclusive. Potency is the fitted concentration of half-maximal effect.
SMILES,SMN2 splice up,ELG1 genotoxic,FLuc modulator,Rab9 promoter act,Luc counter,NPC1 promoter act
COc1ccc(CC(=O)N[C@@H]2c3cc(OC)c(OC)cc3C[C@H]2O)cc1,nt,5%,nt,nt,nt,nt
CSc1ccccc1NC(=O)c1cc(C(C)C)on1,18%,12µM*,21µM*,?,-8%,?
COc1ccccc1CNS(=O)(=O)c1ccc2c(c1)NC(=O)CO2,nt,0%,6%,-7%,nt,-2%
COC(=O)c1ccc(NC(=O)CSc2cn(CC(=O)N3CCCCC3)c3ccccc23)cc1,nt,nt,-2%,nt,nt,nt
CC(=O)Nc1ccc(NC(=O)c2ccc3c(c2)CCN3S(=O)(=O)c2ccc(C)cc2)cc1,6%,nt,0%,nt,nt,nt
O=C(Nc1c(Cl)cccc1Cl)c1cc(-c2ccc3c(c2)OCO3)on1,15%,nt,-22%,nt,nt,nt
CC(=O)c1ccc(NC(=O)C(C)n2nc(-c3ccccc3)ccc2=O)cc1 (centres undefined),1%,nt,0%,nt,nt,nt
Nc1ccn(CC(=O)NCCc2ccccn2)c(=O)n1,nt,3%,-2%,-1%,nt,-5%
O=C(CNC(=S)NC(=O)C1CCCCC1)c1ccccc1,?,?,12µM*,?,-3%,30%
O=[N+]([O-])c1ccccc1CSc1nc2ccccc2o1,20µM*,?,19µM*,?,-4%,?
CCOc1ccc(NC(=O)CCc2c(C)nn(-c3ccc(N4CCCCC4)nn3)c2C)cc1,nt,?,2.7µM*,2.8µM*,nt,?
Cc1csc2nc(COC(=O)c3cccc(NC(=O)COc4ccccc4Cl)c3)cc(=O)n12,nt,nt,1.2µM*,nt,nt,nt
COc1cccc(CNC(=O)Cn2ncn3cccc3c2=O)c1OC,nt,9%,0%,4%,nt,3%
Fc1cccc(CNc2ncnc3ccc(-c4cccnc4)cc23)c1,nt,nt,5%,-1%,nt,1%
Cc1occc1C(=O)Nc1cccc(C(=O)NCc2ccccc2)c1,-8%,-4%,1%,-8%,4%,-1%
N#Cc1ccc(OC(=O)c2cc(-c3ccc4c(c3)OCCO4)on2)cc1,nt,nt,21µM*,nt,nt,nt
O=C(Nc1ccc(Cl)cc1F)C1CC1c1ccccc1 (centres undefined),nt,13%,?,24%,nt,20%
CC(C)Cn1c(=O)c2ccccc2n2c(CCC(=O)NC(C)c3ccccc3)nnc12 (centres undefined),-12%,nt,-1%,nt,nt,nt
CCC(=O)NC(=S)Nc1ccc(-c2nc3ccccc3s2)cc1,5µM*,?,0.76µM*,1.6µM*,-1%,0.45µM*
Cc1nn(-c2ccc(N3CCCC3)nn2)c(C)c1CCC(=O)NCc1ccc(F)cc1,nt,nt,5%,nt,nt,nt
COc1ccc(NCc2nc3ccccc3n2C)cc1,nt,5.2µM*,11µM*,2.2µM*,nt,1.8µM*
CC(OC(=O)c1cccc(-n2cnnn2)c1)C(=O)Nc1cccc(Cl)c1 (centres undefined),nt,-6%,-1%,-5%,nt,1%
COCCCNC(=O)COC(=O)c1ccc(-c2nc3ccccc3s2)s1,13µM*,14%,5.4µM*,?,-14%,23%
Nc1ccc(C(=O)N/N=C/c2cn(Cc3cccc(F)c3)c3ccccc23)cc1,nt,1%,24µM*,1%,nt,0%
Cc1ccc(C(=O)CNc2ccc(C)c(Cl)c2)cc1,2%,?,?,10%,-2%,13%
COc1ccc(NC(=S)Nc2ccc(N)c([N+](=O)[O-])c2)cc1,16µM*,?,?,12%,-4%,9%
O=c1c(-c2ccccc2)nnc2sc(COc3ccc(Br)cc3)nn12,nt,-1%,1%,-2%,nt,-4%

# Screening data (PubChem)
